Assay results taken from PubChem BioAssay (EPA / NIEHS).
Values joined by “and” are separate entries in the source; they are usually repeats but may differ in a detail not shown here. Equal values may be shown once. Some structures have more than one record in an assay (separate samples or runs), and their calls can disagree. Active and inactive are the calls of the source. Rule for the calls: active = hit-call score of the fitted dose curve at least 0.9, where 1 is the maximum; inactive = score below 0.9.

Columns and labels:
[1] = read-out: Interleukin-1 alpha (IL1a), IL1A (gene 3552); assay: BSK_KF3CT_IL1a: BioMAP Diversity Plus: KF3CT Assay for Interleukin-1 alpha (IL1a) Biomarker Activity (AID 2283070); details: primary human keratinocytes with fibroblasts; actives raise or lower the signal
In short: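 IL-1a was detected by ELISA 24 h after chemical treatment of a co-culture of human skin keratinocytes and foreskin fibroblasts. Gain or loss of signal was fitted against the DMSO baseline.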

[2] = read-out: TIMP metallopeptidase inhibitor 2 (TIMP2), TIMP2 (gene 7077); assay: BSK_KF3CT_TIMP2: BioMAP Diversity Plus: KF3CT Assay for TIMP metallopeptidase inhibitor 2 (TIMP2) Biomarker Activity (AID 2283071); details: primary human keratinocytes with fibroblasts; actives raise or lower the signal
In short: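 Measurements come from ELISA detection of TIMP-2 at 24 hours in a dosed human keratinocyte and foreskin fibroblast co-culture. DMSO serves as negative control and baseline.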

[3] = read-out: Transforming growth factor beta 1 (TGFb1), TGFB1 (gene 7040); assay: BSK_KF3CT_TGFb1: BioMAP Diversity Plus: KF3CT Assay for Transforming growth factor beta 1 (TGFb1) Biomarker Activity (AID 2283072); details: primary human keratinocytes with fibroblasts; actives raise or lower the signal
In short: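 TGF-b1 ELISA on a 24 h dosed co-culture of human keratinocytes and foreskin fibroblasts; cytotoxicity tracked in parallel cultures by SRB staining.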

[4] = read-out: C-C motif chemokine 2 (Homo sapiens) (UniProt P13500); assay: BSK_KF3CT_MCP1: BioMAP Diversity Plus: KF3CT Assay for Monocyte Chemoattractant Protein 1 (MCP1/CCL2) Biomarker Activity (AID 2283073); details: primary human keratinocytes with fibroblasts; actives raise or lower the signal
In short: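 ELISA readout of MCP-1 after 24 h chemical dosing of a human skin primary co-culture of keratinocytes and foreskin fibroblasts. Activity was fitted in both directions against DMSO.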

[5] = read-out: Matrix Metallopeptidase 9 (MMP9), MMP9 (gene 4318); assay: BSK_KF3CT_MMP9: BioMAP Diversity Plus: KF3CT Assay for Matrix Metallopeptidase 9 (MMP9) Biomarker Activity (AID 2283074); details: primary human keratinocytes with fibroblasts; actives raise or lower the signal;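 for AC50: MMP9 protein level quantified by ELISA in the co-culture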
In short: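 MMP-9 quantified by ELISA after 24 h chemical treatment of primary human skin keratinocyte/fibroblast co-cultures; gain or loss fitted against DMSO, with parallel SRB staining (0.1% SRB, 560 nm) for overt cytotoxicity.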

[6] = read-out: urokinase plasminogen activator (uPA), PLAU (gene 5328); assay: BSK_KF3CT_uPA: BioMAP Diversity Plus: KF3CT Assay for urokinase plasminogen activator (uPA) Biomarker Activity (AID 2283075); details: primary human keratinocytes with fibroblasts; actives raise or lower the signal
In short: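 ELISA read-out of uPA 24 h after dosing human skin keratinocytes co-cultured with foreskin fibroblasts. Signal change fitted both ways relative to DMSO; sulforhodamine B on parallel cultures marks overt cytotoxicity.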

[7] = read-out: E-selectin (Homo sapiens) (UniProt P16581); assay: BSK_LPS_Eselectin: BioMAP Diversity Plus: LPS Assay for Eselectin Biomarker Activity (AID 2283077); details: primary human HUVEC with PBMC; actives raise or lower the signal
In short: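 Primary human vascular co-culture (endothelium plus PBMC) was dosed with chemical, then E-selectin quantified by ELISA at 24 h. Endpoint values derive from bidirectional curve fitting relative to DMSO.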

[8] = read-out: Interleukin-8 (IL8), CXCL8 (gene 3576); assay: BSK_LPS_IL8: BioMAP Diversity Plus: LPS Assay for Interleukin-8 (IL8) Biomarker Activity (AID 2283078); details: primary human HUVEC with PBMC; actives raise or lower the signal
In short: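 Readout is IL-8 by ELISA, taken 24 h after compounds were added to LPS-stimulated endothelial/PBMC co-cultures. Both increases and decreases relative to DMSO control were scored through bidirectional fitting.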

[9] = BSK_LPS_SRB: Viability Assessment in the BioMAP Diversity Plus: LPS Assay (AID 2283079); details: primary human HUVEC with PBMC;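 note: total protein by sulforhodamine B absorbance as a cytotoxicity measure; measured one day after compound addition; fitted in both directions against DMSO so loss or gain of signal counts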
In short: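 Readout is SRB absorbance at 560 nm (0.1% stain, TCA-fixed parallel cultures) as a total-protein cytotoxicity measure. Cells: primary human umbilical vein endothelium plus peripheral blood mononuclear cells, 24 h after chemical exposure; DMSO served as baseline.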

CD40, CD40 (gene 958) = assay: BSK_LPS_CD40: BioMAP Diversity Plus: LPS Assay for CD40 Biomarker Activity (AID 2283076); details: primary human HUVEC with PBMC; actives raise or lower the signal
In short: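 Cells were dosed, incubated 24 h, then assayed for CD40 by ELISA. Gain or loss of signal was analysed relative to DMSO controls. The culture paired human umbilical vein endothelium with peripheral blood mononuclear cells.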

Measured: AC50

Chain of E-selectin (Homo sapiens) (P16581 whole entry, looked up): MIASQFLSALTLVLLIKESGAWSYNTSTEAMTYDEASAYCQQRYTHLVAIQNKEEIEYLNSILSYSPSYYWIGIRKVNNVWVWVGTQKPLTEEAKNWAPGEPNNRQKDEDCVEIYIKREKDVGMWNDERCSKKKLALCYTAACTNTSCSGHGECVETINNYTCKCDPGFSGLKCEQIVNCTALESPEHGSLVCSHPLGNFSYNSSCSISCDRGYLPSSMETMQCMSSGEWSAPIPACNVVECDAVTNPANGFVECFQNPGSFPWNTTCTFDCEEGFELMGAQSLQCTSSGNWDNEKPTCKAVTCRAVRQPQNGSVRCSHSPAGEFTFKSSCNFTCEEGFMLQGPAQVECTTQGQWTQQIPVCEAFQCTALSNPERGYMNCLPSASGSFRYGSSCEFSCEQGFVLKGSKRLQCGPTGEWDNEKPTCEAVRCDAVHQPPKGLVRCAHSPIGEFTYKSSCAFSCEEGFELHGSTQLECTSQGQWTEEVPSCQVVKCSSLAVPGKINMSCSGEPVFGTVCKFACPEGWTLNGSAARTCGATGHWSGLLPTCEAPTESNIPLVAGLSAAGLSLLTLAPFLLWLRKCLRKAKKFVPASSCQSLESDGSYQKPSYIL

CCc1nn(C2CCCCC2)c2cc(C3(C#N)CCC(C(=O)O)CC3)ccc12 (centres undefined)
inactive: [1] | [3]
active: [2] 11.5 µM | [4] 20 µM | [5] 8.4 µM | [6] 11.3 µM | [7] 16.1 µM | [8] 20 µM | [9] 4.2 µM

Cc1cc(CCN2CCN(c3nsc4ccccc34)CC2)cc2c1NC(=O)CC2(C)C
active: [1] 26.6 µM | [2] 20 µM | [3] 13.2 µM | [4] 28.8 µM | [5] 16.5 µM | [6] 13.4 µM | [7] 30 µM | [8] 19.5 µM | [9] 32.8 µM

NCC(F)(F)C(F)(F)C(F)(F)C(F)(F)C(F)(F)C(F)(F)C(F)(F)F
not listed: [3]
inactive: all other assays above

CCC(C)(C)C1CCC(O)CC1 (centres undefined)
inactive: all assays above

CCN(CC)CCNc1ccc(CNC=O)c2sc3ccc(OC)cc3c(=O)c12
active: [1] 22.3 µM | [2] 25 µM | [3] 26.7 µM | [4] 36.6 µM | [5] 17.5 µM | [6] 25.8 µM | [7] 13.1 µM | [8] 11.2 µM | [9] 25.3 µM

CC[C@H](c1ccc(O)cc1)[C@@H](CC)c1ccc(O)cc1
active: [1] 32 µM | [3] 29.8 µM | [4] 32.7 µM | [5] 19.4 µM | [6] 35 µM | CD40, CD40 (gene 958) 17.4 µM | [7] 33.8 µM | [8] 35.1 µM | [9] 31.5 µM

OC1CCCCC1
not listed: [2]
inactive: all other assays above

CCCCC(CC)COC(=O)CCCCC(=O)OCC(CC)CCCC (centres undefined)
not listed: CD40, CD40 (gene 958)
inactive: all other assays above

CC(C)(C)c1cccc(C(C)(C)C)c1O
active: [1] 31 µM | [2] 37.1 µM | [3] 36.1 µM | [4] 34.4 µM | [5] 36.7 µM | [6] 39 µM
inactive: [7] | [8] | [9]

O=c1c(-c2ccc(O)cc2)coc2cc(O)ccc12
active: [5] 20 µM
not listed: CD40, CD40 (gene 958)
inactive: all other assays above

CCCCCCCCC(=O)O
inactive: all assays above

Oc1cc2ccccc2c2ccccc12
active: [1] 6 µM | [2] 7.99 µM | [3] 6.02 µM | [4] 6.26 µM | [5] 5.66 µM | [6] 7.13 µM | CD40, CD40 (gene 958) 5.93 µM | [7] 11.1 µM | [8] 12.6 µM | [9] 12.1 µM

c1ccc2c(c1)ccc1ccccc12
not listed: CD40, CD40 (gene 958)
inactive: all other assays above

CC(C)(C)c1ccc(O)c(C(C)(C)C)c1
active: [1] 9.23 µM | [3] 8.63 µM | [4] 13.4 µM | [5] 9.23 µM | [6] 11.3 µM | CD40, CD40 (gene 958) 14 µM | [7] 13.3 µM | [8] 26.6 µM | [9] 17.7 µM

CCCOC(=O)c1ccc(O)cc1
inactive: all assays above

CC(C)(C)CC(C)(C)c1ccc(O)c(-n2nc3ccccc3n2)c1
active: [5] 16.6 µM
inactive: all other assays above

CN(C)C=O
not listed: CD40, CD40 (gene 958)
inactive: all other assays above

CCCCCCCCCCCCN1CCCC1=O
active: [1] 35.2 µM | [2] 31.3 µM | [3] 34.2 µM | [4] 34.3 µM | [5] 35 µM | [6] 36.7 µM | [7] 33.8 µM | [8] 31.3 µM | [9] 27.4 µM

CC(C)(C)c1cc(C(C)(C)C)c(O)c(C(C)(C)C)c1
active: [5] 36.2 µM
not listed: CD40, CD40 (gene 958)
inactive: all other assays above

Oc1cccc(O)c1
not listed: [3] | CD40, CD40 (gene 958)
inactive: all other assays above

NC(=O)N(O)[C@@H]1C=C[C@H](Oc2cccc(Oc3ccc(F)cc3)c2)C1
active: [9] 3.97 µM
not listed: [2]
inactive: all other assays above

CCC(=C(c1ccc(O)cc1)c1ccc(OCCN(C)C)cc1)c1ccccc1
active: [1] 9.91 µM | [2] 10.5 µM | [3] 9.8 µM | [4] 10.2 µM | [5] 8.87 µM | [6] 11.8 µM | [7] 19.8 µM | [8] 13.3 µM | [9] 9.13 µM

CCCCOCCO
inactive: all assays above

CCCCCCCC(=O)O
not listed: [2]
inactive: all other assays above

CC(=O)NC1(c2cccc(F)c2)CCN(CC[C@@]2(c3ccc(Cl)c(Cl)c3)CN(c3ccccc3)C(=O)CO2)CC1
active: [5] 25.8 µM | [6] 27 µM | [8] 4.23 µM | [9] 12.8 µM
inactive: all other assays above

c1ccc2c(c1)Cc1ccccc1-2
not listed: CD40, CD40 (gene 958)
inactive: all other assays above

OCCC(F)(F)C(F)(F)C(F)(F)C(F)(F)C(F)(F)C(F)(F)C(F)(F)C(F)(F)F
inactive: [1] | [3] | [4] | [5] | [6] | CD40, CD40 (gene 958) | [7] | [8] | [9]
active: [1] 17.3 µM and 9.96 µM | [4] 20.1 µM and 18 µM | [5] 13.6 µM and 12.2 µM | [6] 17.1 µM and 19.1 µM | CD40, CD40 (gene 958) 30.6 µM and 29.1 µM | [7] 40 µM and 30 µM | [8] 30 µM | [9] 15.8 µM and 17.4 µM

Cc1oc(-c2ccccc2)nc1CCOc1ccc(C[C@H](Nc2ccccc2C(=O)c2ccccc2)C(=O)O)cc1
active: [1] 8.87 µM | [2] 9.85 µM | [3] 7.38 µM | [4] 5.22 µM | [5] 6.66 µM | [6] 7.7 µM | [7] 30.8 µM | [8] 29.1 µM | [9] 20.6 µM

NC(=O)N1C(=O)C(C(=O)c2cc(Cl)cs2)c2cc(F)c(Cl)cc21 (centres undefined)
active: [1] 12.9 µM | [2] 11.2 µM | [3] 7.48 µM | [5] 4.33 µM | [6] 12.5 µM | [7] 1.47 µM | [9] 20 µM
inactive: [4] | [8]

CC(C)CCCCCCOC(=O)CCCCC(=O)OCCCCCCC(C)C
not listed: CD40, CD40 (gene 958)
inactive: all other assays above
